“And” between values parts separate entries of the source, which are not always exact repeats. Equal entries are not always repeated. Records with an inconclusive call do not appear. Entries that show only a call come without a potency. More than one record can exist for a structure, and the calls need not agree. The source made the active and inactive calls. Unless noted, the call rests on the fitted dose curve; in most records, active means well fitted curve in the direction sought with a large enough effect in the repeat runs; inconclusive means weak or mixed curves; inactive means no such curve, though single readings can be large; an effect the other way counts as inactive or inconclusive.
Columns and labels:
[1] = qHTS assay to identify small molecule antagonists of the glucocorticoid receptor (GR) signaling pathway - cell viability counter screen (AID 720693); further: nearly all actives have a fitted effect of over 55% in size
[2] = qHTS assay for identifying genotoxic compounds that show differential cytotoxicity against isogenic chicken DT40 cell lines with known DNA damage response pathways - wild type cell line (AID 743012); further: nearly all actives have a fitted effect of over 60% in size; further: potency means the concentration at half of the fitted maximal effect
How it was run: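 Wild type DT40, 300 cells/well, ~0.5 h settle at 37 C/5% CO2; compounds in DMSO added by pintool; 40 h at 37 C/5% CO2; CellTiter-Glo, 30 min RT; luminescence.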

[3] = qHTS assay for identifying genotoxic compounds that show differential cytotoxicity against isogenic chicken DT40 cell lines with known DNA damage response pathways - Rev3 mutant cell line (AID 743014); further: nearly all actives have a fitted effect of over 55% in size; further: potency means the concentration at half of the fitted maximal effect
[4] = qHTS assay for identifying genotoxic compounds that show differential cytotoxicity against isogenic chicken DT40 cell lines with known DNA damage response pathways - Rad54/Ku70 mutant cell line (AID 743015); further: nearly all actives have a fitted effect of over 60% in size; further: potency means the concentration at half of the fitted maximal effect
[5] = qHTS assay to identify small molecule antagonists of the androgen receptor (AR) signaling pathway - cell viability counter screen (AID 743033; further: nearly all actives have a fitted effect of over 45% in size; further: potency means the concentration at half of the fitted maximal effect)
[6] = molecular target: Androgen receptor (Homo sapiens) (UniProt P10275); test: qHTS assay to identify small molecule agonists of the androgen receptor (AR) signaling pathway using the MDA cell line (AID 743040; further: nearly all actives have a fitted effect of over 20% in size)
How it was run: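 Human breast carcinoma MDA-kb2 reporter cells (MMTV-luc, AR/GR elements) were treated for 16 h at 37C in 0% CO2 following a 5 h settling period. Signal was quantified by ONE-Glo luminescence.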

[7] = qHTS assay to identify small molecule antagonists of the androgen receptor (AR) signaling pathway using the MDA cell line - cell viability counter screen (AID 743041; further: nearly all actives have a fitted effect of over 45% in size; further: potency means the concentration at half of the fitted maximal effect)
How it was run: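 Same-well cytotoxicity was assessed by CellTiter-Fluor in MDA-kb2 AR-luc cells after 16 h of compound treatment under R1881 agonism.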

[8] = molecular target: Androgen receptor (Homo sapiens) (UniProt P10275); test: qHTS assay to identify small molecule antagonists of the androgen receptor (AR) signaling pathway using the MDA cell line (AID 743042; further: nearly all actives have a fitted effect of over 55% in size)
How it was run: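 MDA-kb2 breast carcinoma cells carrying MMTV-luciferase (AR/GR responsive) were co-treated with compounds and the agonist R1881 for 16 h at 37C. Inhibition read as ONE-Glo luminescence; CellTiter-Fluor fluorescence measured in parallel for cytotoxicity.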

[9] = qHTS assay to identify small molecule antagonists of the thyroid receptor (TR) signaling pathway - cell viability counter screen (AID 743064); further: nearly all actives have a fitted effect of over 50% in size; further: potency means the concentration at half of the fitted maximal effect
How it was run: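 Same-well viability check: GH3.TRE-Luc cells stimulated with 1 nM T3 alongside test compound for 23.5 h, followed by CellTiter-Fluor fluorescence.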

[10] = qHTS assay to identify small molecule antagonists of the thyroid receptor (TR) signaling pathway (AID 743065); further: nearly all actives have a fitted effect of over 55% in size; further: potency means the concentration at half of the fitted maximal effect
How it was run: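 GH3.TRE-Luc rat pituitary cells (two TREs driving luciferase) were dosed with compound, then stimulated with 1 nM T3 (final) for 23.5 h at 37 C. ONE-Glo luminescence was the read-out, with CellTiter-Fluor fluorescence as the cytotoxicity counter-screen.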

[11] = test system: thyroid hormone receptor (rat, GH3 cells); test: qHTS assay to identify small molecule agonists of the thyroid receptor (TR) signaling pathway (AID 743066; calls by dose curve; further: potency means the concentration at half of the fitted maximal effect)
[12] = molecular target: Estrogen receptor (Homo sapiens) (UniProt P03372); test: qHTS assay to identify small molecule antagonists of the estrogen receptor alpha (ER-alpha) signaling pathway (AID 743069; active means well fitted curve in the direction sought with a large enough effect in the signal ratio in the repeat runs, not every such curve was filed as active; the % refers to the signal ratio; further: potency means the concentration at half of the fitted maximal effect)
How it was run: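 Reporter cells (ER-alpha-bla, HEK293 background) are conditioned overnight in stripped-serum medium (2% charcoal-stripped FBS). Compound and 17beta-estradiol exposure runs 18 hr at 37C, 5% CO2.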

[13] = qHTS assay to identify small molecule antagonists of the estrogen receptor alpha (ER-alpha) signaling pathway - cell viability counter screen (AID 743074; calls by dose curve;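 further: HEK293 cells carrying ER-alpha-UAS-bla reporter stimulated with 17beta-estradiol; nearly all actives have a fitted effect of over 45% in size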)
[14] = molecular target: Estrogen receptor (Homo sapiens) (UniProt P03372); test: qHTS assay to identify small molecule agonists of the estrogen receptor alpha (ER-alpha) signaling pathway (AID 743075; calls by dose curve;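 further: HEK293 GripTite cells with ER-alpha and UAS-driven beta-lactamase reporter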)
[15] = molecular target: Estrogen receptor (Homo sapiens) (UniProt P03372); test: qHTS assay to identify small molecule agonists of the estrogen receptor alpha (ER-alpha) signaling pathway using the BG1 cell line (AID 743079); further: nearly all actives have a fitted effect of over 20% in size; further: potency means the concentration at half of the fitted maximal effect
[16] = qHTS assay to identify small molecule antagonists of the estrogen receptor alpha (ER-alpha) signaling pathway using the BG1 cell line (AID 743080; calls by dose curve;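 further: BG1 cells stimulated with 17beta-estradiol alongside compound; nearly all actives have a fitted effect of over 25% in size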; further: potency means the concentration at half of the fitted maximal effect); conditions: BG1Luc4E2 ERE-luciferase antagonist mode, luminescence; activity change, negative = inhibition: at 70.3 µM (top of the series)
How it was run: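 Luminescence from a 4×ERE-luciferase reporter in BG1-Luc-4E2 cells served as read-out. Cells, pre-cultured 5 days in stripped-serum phenol-red-free medium, were exposed to compound with 17beta-estradiol co-stimulation for 21.5 h at 37 C.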

[17] = qHTS assay to identify small molecule antagonists of the estrogen receptor alpha (ER-alpha) signaling pathway using the BG1 cell line - cell viability counter screen (AID 743081);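 further: compound given together with 17beta-estradiol as the ER stimulus; nearly all actives have a fitted effect of over 45% in size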; further: potency means the concentration at half of the fitted maximal effect
Aromatase (Homo sapiens) = Aromatase (Homo sapiens) (UniProt P11511); test: qHTS assay to identify aromatase inhibitors (AID 743083); further: nearly all actives have a fitted effect of over 55% in size; further: potency means the concentration at half of the fitted maximal effect
[18] = molecular target: Androgen receptor (Homo sapiens) (UniProt P10275); test: qHTS assay to identify small molecule antagonists of the androgen receptor (AR) signaling pathway (AID 743035; active means well fitted inhibition curve with a large enough effect in the signal ratio in the repeat runs, not every such curve was filed as active; the % refers to the signal ratio)
How it was run: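 Fluorescence from a beta-lactamase FRET substrate (LiveBLAzer B/G, 2 h, room temperature) measured inhibition of R1881-stimulated signaling in GeneBLAzer AR-UAS-bla HEK293 cells exposed to compound for 16 h at 37C.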

[19] = molecular target: Androgen receptor (Homo sapiens) (UniProt P10275); test: qHTS assay to identify small molecule agonists of the androgen receptor (AR) signaling pathway (AID 743036; active means well fitted activation curve with a large enough effect in the signal ratio in the repeat runs, with a control signal flat, not every such curve was filed as active; the % refers to the signal ratio)
How it was run: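 Agonist activity was scored by beta-lactamase reporter fluorescence in stably transfected HEK293 cells exposed to compounds for 16 h at 37C and 5% CO2. Substrate loading took 2 h at room temperature.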

Estrogen receptor (Homo sapiens), sequence (P03372 whole entry, looked up): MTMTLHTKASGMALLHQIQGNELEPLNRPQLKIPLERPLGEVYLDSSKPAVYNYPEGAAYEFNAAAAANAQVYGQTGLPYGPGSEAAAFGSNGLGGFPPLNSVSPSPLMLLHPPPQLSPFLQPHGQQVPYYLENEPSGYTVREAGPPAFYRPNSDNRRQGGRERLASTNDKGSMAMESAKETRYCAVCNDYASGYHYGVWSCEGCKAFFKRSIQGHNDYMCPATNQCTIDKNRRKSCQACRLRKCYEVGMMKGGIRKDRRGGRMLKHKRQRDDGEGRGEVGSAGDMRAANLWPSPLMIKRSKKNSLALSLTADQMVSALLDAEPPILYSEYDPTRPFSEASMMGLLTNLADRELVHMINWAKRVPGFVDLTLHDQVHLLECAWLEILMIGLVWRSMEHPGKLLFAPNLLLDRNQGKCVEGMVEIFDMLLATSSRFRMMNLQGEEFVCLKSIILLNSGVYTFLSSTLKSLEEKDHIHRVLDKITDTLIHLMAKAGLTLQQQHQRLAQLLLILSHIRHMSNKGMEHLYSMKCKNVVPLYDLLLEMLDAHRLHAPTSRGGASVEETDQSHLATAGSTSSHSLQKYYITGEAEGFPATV
Aromatase (Homo sapiens), sequence (P11511 whole entry, looked up): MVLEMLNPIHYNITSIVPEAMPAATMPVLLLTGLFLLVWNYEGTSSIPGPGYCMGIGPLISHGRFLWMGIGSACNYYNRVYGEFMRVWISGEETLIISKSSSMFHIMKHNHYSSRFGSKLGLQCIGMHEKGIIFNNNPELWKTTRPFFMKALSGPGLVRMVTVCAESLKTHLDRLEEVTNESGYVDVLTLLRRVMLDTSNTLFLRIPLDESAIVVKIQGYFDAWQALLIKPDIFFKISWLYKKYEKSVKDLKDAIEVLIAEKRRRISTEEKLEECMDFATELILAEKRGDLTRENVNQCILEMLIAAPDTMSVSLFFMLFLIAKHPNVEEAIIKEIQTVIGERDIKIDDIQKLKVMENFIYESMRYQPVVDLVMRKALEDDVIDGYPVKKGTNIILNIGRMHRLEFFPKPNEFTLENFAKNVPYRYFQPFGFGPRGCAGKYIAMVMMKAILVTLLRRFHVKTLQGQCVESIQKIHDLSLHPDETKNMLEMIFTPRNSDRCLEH
Androgen receptor (Homo sapiens), sequence (P10275 whole entry, looked up): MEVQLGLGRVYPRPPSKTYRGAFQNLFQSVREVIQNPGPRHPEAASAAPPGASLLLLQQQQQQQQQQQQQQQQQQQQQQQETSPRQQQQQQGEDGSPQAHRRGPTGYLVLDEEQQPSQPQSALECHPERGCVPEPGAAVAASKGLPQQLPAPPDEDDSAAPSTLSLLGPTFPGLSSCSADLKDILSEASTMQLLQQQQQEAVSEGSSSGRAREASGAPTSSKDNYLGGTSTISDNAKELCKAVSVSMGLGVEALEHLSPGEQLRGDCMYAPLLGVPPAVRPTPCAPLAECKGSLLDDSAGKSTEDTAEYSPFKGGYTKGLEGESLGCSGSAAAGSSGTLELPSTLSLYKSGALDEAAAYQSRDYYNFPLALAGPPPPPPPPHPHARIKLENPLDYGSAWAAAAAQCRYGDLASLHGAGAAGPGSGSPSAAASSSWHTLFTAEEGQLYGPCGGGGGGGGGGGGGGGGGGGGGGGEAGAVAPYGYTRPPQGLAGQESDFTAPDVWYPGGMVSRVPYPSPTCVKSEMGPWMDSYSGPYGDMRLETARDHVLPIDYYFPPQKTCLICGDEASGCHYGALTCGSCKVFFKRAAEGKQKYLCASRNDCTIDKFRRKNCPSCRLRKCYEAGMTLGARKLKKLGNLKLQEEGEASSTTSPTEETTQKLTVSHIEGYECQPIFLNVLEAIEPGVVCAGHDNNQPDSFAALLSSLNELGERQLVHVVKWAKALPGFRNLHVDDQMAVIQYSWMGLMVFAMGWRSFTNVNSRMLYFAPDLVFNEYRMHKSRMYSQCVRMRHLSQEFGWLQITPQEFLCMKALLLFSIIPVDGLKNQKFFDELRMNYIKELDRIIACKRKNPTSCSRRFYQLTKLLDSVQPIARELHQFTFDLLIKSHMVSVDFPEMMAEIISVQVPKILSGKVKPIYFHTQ

SMILES	Potency [1]	Potency [2]	Potency [3]	Potency [4]	Potency [5]	outcome [6]	Potency [7]	Potency [8]	Potency [9]	Potency [10]	Potency [11]	Potency [12]	Potency [13]	Potency [14]	Potency [15]	Potency [16]	Potency [17]	Potency (Aromatase (Homo sapiens))	Potency [18]	outcome [19]
COc1ccc2c(c1)c(CC(=O)O)c(C)n2C(=O)c1ccc(Cl)cc1	inactive	inactive	inactive	inactive	inactive	inactive	inactive	inactive	inactive	inactive	inactive	inactive	inactive	inactive	inactive	inactive	inactive	inactive	–	–
O=S1(=O)OC(c2ccc(O)cc2)(c2ccc(O)cc2)c2ccccc21	inactive	inactive	inactive	inactive and 43.3 µM (active)	inactive	–	48.6 µM (active) and 61.1 µM (active)	–	27.3 µM (active)	inactive	inactive	inactive	inactive	inactive	15 µM (active) and inactive	inactive	13.3 µM (active) and 27.3 µM (active) and 17.2 µM (active)	inactive	–	–
CCCc1cc(=O)[nH]c(=S)[nH]1	inactive	inactive	inactive and 61.1 µM (active)	inactive and 54.5 µM (active)	inactive	–	inactive	–	inactive	inactive	inactive	inactive	inactive	inactive	26.6 µM (active) and inactive	inactive	inactive	inactive	–	–
CCCCC1(COC(=O)CCC(=O)O)C(=O)N(c2ccccc2)N(c2ccccc2)C1=O	inactive	inactive	inactive	inactive	inactive	inactive	inactive	inactive	inactive	inactive	inactive	inactive	inactive	inactive	inactive	inactive	inactive	inactive	inactive	inactive
Nc1c(N=Nc2ccc(-c3ccc(N=Nc4cc(S(=O)(=O)O)c5ccccc5c4N)cc3)cc2)cc(S(=O)(=O)O)c2ccccc12	inactive	inactive and 6.85 µM (active)	inactive and 34.3 µM (active)	54.4 µM (active)	inactive	–	26.6 µM (active) and 30.6 µM (active)	–	16.8 µM (active) and 27.3 µM (active)	10.6 µM (active) and 30.6 µM (active)	inactive	–	inactive	–	–	–	13.3 µM (active) and 24.3 µM (active)	–	–	–
CCCCCCCC(=O)OCC(COC(=O)CCCCCCC)OC(=O)CCCCCCC	inactive	inactive	inactive	inactive	inactive	–	inactive	–	inactive	inactive	inactive	inactive	inactive	inactive	inactive	inactive	inactive	inactive	–	–
NC(CO)(CO)CO	inactive	inactive	inactive	inactive	inactive	–	inactive	–	inactive	inactive	inactive and 9.69 µM (active)	inactive	inactive	inactive	inactive	inactive	inactive	inactive	–	–
NS(=O)(=O)c1cc2c(cc1Cl)NCNS2(=O)=O	inactive	inactive	inactive	inactive	inactive	–	inactive	–	inactive	inactive	inactive	inactive	inactive	inactive	inactive	inactive	inactive	inactive	–	–
CC(C)C(=O)Nc1ccc([N+](=O)[O-])c(C(F)(F)F)c1	inactive	13.3 µM (active) and 44.5 µM (active) and 19.3 µM (active)	29.8 µM (active) and 25 µM (active) and 30.6 µM (active)	18.8 µM (active) and 22.3 µM (active) and 19.3 µM (active)	inactive and 25.2 µM (active) and 49 µM (active)	–	inactive	–	inactive	62.9 µM (active)	inactive	inactive and 49 µM [inhibitor] (active)	inactive	inactive	–	29.8 µM (active) and 49.9 µM (active)	inactive	inactive and 62.9 µM (active)	–	–
CCCCOC(=O)c1ccc(O)cc1	inactive	inactive	inactive and 61.1 µM (active)	inactive and 61.1 µM (active)	inactive	inactive	inactive	inactive	inactive	inactive	inactive	–	inactive	–	–	–	inactive	inactive	inactive	inactive
Nc1c2c(nc3ccccc13)CCCC2	inactive	inactive and 27.3 µM (active)	inactive and 27.3 µM (active)	inactive and 19.3 µM (active)	inactive	–	inactive	–	inactive	inactive	inactive	inactive	inactive	inactive	inactive and 24.3 µM (active)	–	inactive	inactive	–	–

Source: PubChem BioAssay (Tox21)
